# The supplement of paper PMC8728848
# Only a selection was taken, and the strongest signals are over-represented in it overall.
# B1: PX14343B-bfa-546-20-546 (Bacteroides fragilis) (protein)
# chain: CDLERYPLTDLSEETFWNSESNAELALTSLYRGSLTDGVEYNPSDWWSYHGMIMMEHLSDNAFDRRGENNPFFKISSGNLTADNAFIKRYWETSYKRIGYCNRFLVGIQNSSESEKKTRMIAEARFLRATQYFYLASYFKNVPLVENVLTGEEANNVTKTSQADILKWCVTEFTAAAADLPRFSAIPAGEAGRACKQAALAFLGRTCMLQKDWKSGAKAFHDIMELGDNAINANYQELFYPSTGTSNKENIFYIQYLENYLGTGLPQHALSAKDGGWSLVNPAADLYESYEFKDGTPFSYDDPRYDPSNLGKDRDPRLDYTIYYNGAIFMGTEYKMSPDYSAAKKEKLDYTSEASRTGFMMRKYFEESTPINDVQSANGLTPVIRYAEVLLGYLECLVEDNQTITQGILDETINAVRGRASVNMPPVTEVTPAKLREIVRHERRIELAMEGIRYWDIMRWGIAHEVLSQKIWGAPYPGSTQYATTTKEVDPTGNYRWYVGKRAFRNPTDYTWPIPQSEQNINPNLRD
# Tests used:
# Test in all cases: glycan array binding signal (z-score within array); higher = stronger binding
# Conditions in all cases: glycan notation: IUPAC condensed, linker removed
# [1] = target: Fuc(a1-2)Gal(b1-3)GalNAc(b1-3)Gal
# In short: (§1)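 From the Consortium for Functional Glycomics database, 3228 arrays were curated, keeping only those whose protein sequence was available. Binding is given as a within-array Z-score averaged across arrays sharing a protein sequence and across linkers. Negative Z-scores can be read as non-binding.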
# [2] = target: Fuc(a1-2)Gal(b1-3)GlcNAc(b1-3)[Fuc(a1-2)Gal(b1-3)GlcNAc(b1-6)]GalNAc
# In short: as §1
# [3] = target: Fuc(a1-2)Gal3S(b1-4)GlcNAc
# In short: as §1
# [4] = target: Fuc(a1-2)Gal6S(b1-3)GlcNAc
# In short: as §1
# [5] = target: Fuc(a1-2)Gal6S(b1-3)GlcNAc6S
# In short: as §1
# [6] = target: Fuc(a1-2)Gal6S(b1-4)Glc6S
# In short: as §1
# [7] = target: Fuc(a1-2)[Gal(a1-3)]Gal(b1-4)GlcNAc
# In short: as §1
# [8] = target: Fuc(a1-2)[Gal(a1-3)]Gal(b1-4)[Fuc(a1-3)]Glc
# In short: as §1
# [9] = target: Fuc(a1-2)[GalNAc(a1-3)]Gal(b1-4)GlcNAc(b1-3)Gal(b1-4)GlcNAc
# In short: as §1
# [10] = target: Fuc(a1-2)[GalNAc(a1-4)]Gal(b1-4)GlcNAc
# In short: as §1
# [11] = target: Fuc(a1-3)[Gal(b1-4)]GlcNAc6S
# In short: as §1
# Gal(a1-3)Gal(b1-4)GlcNAc = target: Gal(a1-3)Gal(b1-4)GlcNAc
# In short: as §1
# Gal(b1-3)Gal(b1-4)GlcNAc = target: Gal(b1-3)Gal(b1-4)GlcNAc
# In short: as §1
# [12] = target: Gal(b1-3)GalNAc(a1-3)[Fuc(a1-2)]Gal(b1-4)Glc
# In short: as §1
# [13] = target: Gal(b1-3)GlcNAc(b1-2)[Gal(b1-3)GlcNAc(b1-6)]Man(a1-6)[Gal(b1-3)GlcNAc(b1-2)Man(a1-3)]Man(b1-4)GlcNAc(b1-4)GlcNAc
# In short: as §1
# [14] = target: Gal(b1-3)GlcNAc(b1-3)Gal(b1-4)GlcNAc(b1-3)Gal(b1-4)GlcNAc(b1-2)[Gal(b1-3)GlcNAc(b1-3)Gal(b1-4)GlcNAc(b1-3)Gal(b1-4)GlcNAc(b1-6)]Man(a1-6)[Gal(b1-3)GlcNAc(b1-3)Gal(b1-4)GlcNAc(b1-3)Gal(b1-4)GlcNAc(b1-2)Man(a1-3)]Man(b1-4)GlcNAc(b1-4)[Fuc(a1-6)]GlcNAc
# In short: as §1
# [15] = target: Gal(b1-3)GlcNAc(b1-3)GalNAc
# In short: as §1
# Gal(b1-4)GlcNAc = target: Gal(b1-4)GlcNAc
# In short: as §1
# [16] = target: Gal(b1-4)GlcNAc(b1-3)Gal(b1-4)GlcNAc
# In short: as §1
# [17] = target: Gal(b1-4)GlcNAc(b1-3)Gal(b1-4)GlcNAc(b1-3)Gal(b1-4)GlcNAc
# In short: as §1
# [18] = target: Gal(b1-4)GlcNAc(b1-3)[Gal(b1-4)GlcNAc(b1-6)]Gal(b1-4)GlcNAc
# In short: as §1
# Gal6S(b1-3)GlcNAc = target: Gal6S(b1-3)GlcNAc
# In short: as §1
# Gal6S(b1-3)GlcNAc6S = target: Gal6S(b1-3)GlcNAc6S
# In short: as §1
# Gal6S(b1-4)Glc = target: Gal6S(b1-4)Glc
# In short: as §1
# Gal6S(b1-4)Glc6S = target: Gal6S(b1-4)Glc6S
# In short: as §1
# Gal6S(b1-4)GlcNAc = target: Gal6S(b1-4)GlcNAc
# In short: as §1
# Gal6S(b1-4)GlcNAc6S = target: Gal6S(b1-4)GlcNAc6S
# In short: as §1
# GalNAc(b1-3)Gal = target: GalNAc(b1-3)Gal
# In short: as §1
# [19] = target: GalNAc3S(b1-4)[Fuc(a1-3)]GlcNAc
# In short: as §1
# GalNAc6S(b1-4)GlcNAc = target: GalNAc6S(b1-4)GlcNAc
# In short: as §1
binder,measurement,setting,value
B1,glycan array binding signal (z-score),[1],-0.117
same,glycan array binding signal (z-score),[2],-0.126
same,glycan array binding signal (z-score),[3],4.47
same,glycan array binding signal (z-score),[4],2.42
same,glycan array binding signal (z-score),[5],6.35
same,glycan array binding signal (z-score),[6],0.709
same,glycan array binding signal (z-score),[7],-0.126
same,glycan array binding signal (z-score),[8],-0.124
same,glycan array binding signal (z-score),[9],-0.126
same,glycan array binding signal (z-score),[10],-0.115
same,glycan array binding signal (z-score),[11],-0.129
same,glycan array binding signal (z-score),Gal(a1-3)Gal(b1-4)GlcNAc,-0.122
same,glycan array binding signal (z-score),Gal(b1-3)Gal(b1-4)GlcNAc,-0.113
same,glycan array binding signal (z-score),[12],-0.122
same,glycan array binding signal (z-score),[13],-0.117
same,glycan array binding signal (z-score),[14],-0.113
same,glycan array binding signal (z-score),[15],-0.12
same,glycan array binding signal (z-score),Gal(b1-4)GlcNAc,-0.128
same,glycan array binding signal (z-score),[16],-0.132
same,glycan array binding signal (z-score),[17],-0.113
same,glycan array binding signal (z-score),[18],-0.123
same,glycan array binding signal (z-score),Gal6S(b1-3)GlcNAc,9.99
same,glycan array binding signal (z-score),Gal6S(b1-3)GlcNAc6S,6.09
same,glycan array binding signal (z-score),Gal6S(b1-4)Glc,1.73
same,glycan array binding signal (z-score),Gal6S(b1-4)Glc6S,3.07
same,glycan array binding signal (z-score),Gal6S(b1-4)GlcNAc,9.6
same,glycan array binding signal (z-score),Gal6S(b1-4)GlcNAc6S,13.3
same,glycan array binding signal (z-score),GalNAc(b1-3)Gal,-0.123
same,glycan array binding signal (z-score),[19],-0.136
same,glycan array binding signal (z-score),GalNAc6S(b1-4)GlcNAc,10.1
